Among the data in PubChem BioAssay (NCI) are growth values, retold here.

This is part of a sample that, as a whole, favours compounds with a hit. Of some 83,000 tested, about 20% had one in any assay.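 Assay: single dose, 48 h. Readout: percent growth (0 = no net growth; negative = cell death). Active: <10.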 A number with no mark means an inactive call. Calls of active or inactive are those of the source.

Test in all cases: NCI-60 one-dose screen, 48 h (100 = growth as untreated, 0 = no growth, -100 = all killed)
Common to all, as to conditions: 10 µM unless noted

In assay [1] the test system is SK-MEL-2 melanoma.
Assay [2] has as its system EKVX NSCLC.
Assay [3] concerns SN12C renal.
Assay [4] deals with TK-10 renal.
In assay [5] the test system is ACHN renal.
In assay [6] the test system is CAKI-1 renal.
For assay [7], the system named is A498 renal.
In assay [8] the test system is CCRF-CEM leukemia.
Assay [9] relates to MOLT-4 leukemia.
Assay [10] relates to SR leukemia.
The test system of assay [11] is RPMI-8226 leukemia.
Assay [12] has as its system OVCAR-8 ovarian.
Assay [13] concerns OVCAR-5 ovarian.
The test system of assay [14] is OVCAR-4 ovarian.
The subject of assay [15] is SK-OV-3 ovarian.
Assay [16] deals with IGROV1 ovarian.
The test system of assay [17] is OVCAR-3 ovarian.
The test system of assay [18] is HS 578T breast.
Assay [19] deals with NCI/ADR-RES ovarian.

Take `COc1ccc(CNc2c3ccccc3nc3ccccc23)c(OC)c1`: the growth is 94% in assay [1]; 51.1% in assay [2]; 31% in assay [3]; 54.4% in assay [4]; 25.8% in [5]; 36.2% in assay [6]. For the same compound, the growth is -11.5% (active) in assay [7]; 55.4% in assay [8]; 18.5% in [9]; 18.1% in assay [10]; 34.9% in assay [11]; 37.8% in assay [12]. Also, the growth was 50.3% in [13]; 39.7% in [14]; 63.3% in [15]; 22.4% in assay [16]; 69.2% in [17]; 68.9% in assay [18]. For the same compound, the growth in [19] was 35.6%.

For `C=Cc1cnc(Nc2ccc(OC)cc2)nc1NCCCNC(=O)C1CCC1`, the growth in assay [1] is 87%; in assay [2] it was 56.8%; in [3], 20.6%; in [4] it was 26%; in [5] it was 41.5%; in [6] it was 14.4%. In addition, the growth in assay [7] is 47.3%; in assay [8] it was 28%; in assay [9] it was 24%; in assay [10], 9.88% (active); in [11], 43.8%; in assay [12], 49.2%. Moreover, the growth in assay [13] was 48%; in assay [14], 46.4%; in assay [15], 20.4%; in assay [16] it was 44.6%; in assay [17], 48.2%; in assay [18] it was 18.7%. The growth in assay [19] was 53.5%.

For `CC1(C)CC[C@]2(C(=O)N[C@H](CO)Cc3ccccc3)CC[C@]3(C)C(=CC[C@@H]4[C@@]5(C)CCCNC(C)(C)[C@@H]5CC[C@]43C)[C@@H]2C1`, the growth in assay [1] is 107%; in [2], 90.9%; in assay [3], 78.6%; in assay [4], 95.5%; in assay [5], 101%; in assay [6] it was 77.3%. The growth in assay [7] is 85.1%; in assay [8], 41.8%; in assay [9], 35.1%; in assay [11], 36%; in assay [12], 97%; in assay [13], 101%. Moreover, the growth in assay [14] is 87.7%; in assay [15], 100%; in assay [16], 65.1%; in assay [17], 97.3%; in assay [18], 85.6%; in assay [19], 85.6%.

As for `O=C(CCCCCCN1CC(=O)N2[C@H](c3ccc(Br)cc3)c3[nH]c4ccccc4c3C[C@@H]2C1=O)NO`, the growth in assay [1] was 60.3%; in [2], 56.7%; in [3], 56.6%; in assay [4], 40.6%; in assay [5] it was 72.3%; in assay [6], 51.5%. Moreover, the growth in assay [7] was 67.4%; in [8], 21%; in assay [9], 5.86% (active); in [10], 24%; in assay [11], 18%; in assay [12], 41.2%. Besides, the growth in [13] is 40.5%; in assay [14], 67.5%; in assay [15], 49.5%; in assay [16], 23.9%; in assay [17] it was 41.5%; in assay [18], 53%. For the same compound, the growth in [19] was 89.6%.

On to `Clc1ccccc1-c1cnn2cc(-c3ccccc3)cnc12`, for which the growth is 101% in assay [1]; 83.3% in assay [2]; 79.5% in [3]; 89.1% in assay [4]; 74.1% in [5]; 81.4% in assay [6]. Also, the growth is 72% in assay [7]; 89.2% in [8]; 83.7% in assay [9]; 59.9% in assay [10]; 87.1% in assay [11]; 78.9% in assay [12]. Besides, the growth was 79.6% in assay [13]; 76.1% in assay [14]; 83.9% in assay [15]; 78.6% in assay [16]; 74.4% in [18]; 83.7% in assay [19].

For the compound `NC(=O)c1cnc(Nc2cccc(N)c2)nc1NCCCNC(=O)C1CCC1`, the growth in assay [1] is 65.2%; in assay [2], 93%; in assay [3] it was 33%; in assay [4] it was 32.1%; in assay [5], 49.5%; in assay [6], 37.2%. Further, the growth is 90.4% in [7]; 25.9% in [8]; 26.1% in assay [9]; 77.1% in assay [10]; 97.3% in assay [11]; 71.1% in [12]. The growth in assay [13] was 119%; in assay [14], 88.5%; in assay [15], 27.1%; in assay [16] it was 65.8%; in assay [17], 82.6%; in [18], 72.8%. Also, in assay [19], the growth is 108%.

Turning to `COc1ccc2c(c1)c(-c1nc(-c3c[nH]c4ncccc34)cs1)cn2CCCN1CCOCC1`, the growth in [1] is 11.4%; in assay [2], 57.8%; in assay [3], 52.7%; in assay [4], 51.5%; in assay [5], 14.5%; in assay [6] it was 28.8%. Besides, the growth was 13.1% in [8]; 6.64% (active) in [10]; 0.661% (active) in assay [11]; 25.3% in assay [12]; 68.1% in assay [13]; 41.5% in assay [14]. Besides, the growth is 51.8% in assay [15]; 22.9% in assay [16]; 44% in assay [17]; 2.12% (active) in [18]; 43.4% in assay [19].

For `Cc1ccc(-c2nc(N3CCNCC3)c3oc(-c4ccc(C)cc4)nc3n2)cc1`, the growth was 99.2% in assay [1]; 120% in assay [2]; 50.9% in assay [3]; -30.4% (active) in assay [4]; 50.7% in assay [5]; 101% in assay [6]. The growth in [7] was 94.8%; in assay [8], -72.2% (active); in assay [9], -72.6% (active); in assay [10], -49.2% (active); in assay [11], -49.1% (active); in assay [12], -69% (active). The growth is 78.4% in [13]; 11.9% in assay [14]; 86.2% in assay [15]; -77.1% (active) in [16]; -94.6% (active) in assay [17]; 99.2% in [18]. In assay [19], the growth is -28.9% (active).

For the compound `Cc1ccc(C2CC(c3nc(-c4ccc(Cl)cc4)oc3C)=NN2C(=O)c2ccncc2)cc1` (stereo not given), the growth is 92.9% in assay [1]; 91.3% in assay [2]; 86.8% in assay [3]; 106% in assay [4]; 87.3% in [5]; 69.2% in [6]. Besides, the growth was 82.6% in [7]; 90.7% in assay [8]; 64.7% in assay [9]; 83.2% in assay [11]; 90.4% in [12]; 107% in [13]. Besides, the growth in [14] was 82.5%; in [15], 92.3%; in assay [16] it was 70.7%; in [17], 90.7%; in assay [18] it was 83.1%; in assay [19] it was 88.1%.

With `COc1ccc(-c2nc(/C=C3\C(=O)N(C)c4ccccc43)c3ccccn23)cc1`, the growth in assay [1] was 83.7%; in [2], 113%; in [3] it was 82.3%; in assay [4] it was 60.1%; in assay [5], 64.5%; in [6], 94.1%. The growth in [7] is 103%; in [8], 71.7%; in assay [9], 95.7%; in assay [10], -7.02% (active); in [11] it was 104%; in assay [12], 58.6%. Also, the growth was 85.5% in assay [13]; 47.2% in assay [14]; 66.8% in [15]; 69.7% in assay [16]; 41.3% in [18]; 77.6% in [19].

Regarding `COc1cccc(/C=C/C(=O)c2cccc(Nc3nc(Nc4ccccc4)nc(Nc4ccccc4)n3)c2)c1`, the growth in assay [1] was 57.9%; in assay [2] it was 78.6%; in assay [3], 106%; in assay [4], 77.5%; in assay [5] it was 86%; in assay [6], 84.4%. Moreover, the growth in assay [7] is 94.7%; in assay [8], 43.8%; in assay [10] it was 42.4%; in [11], -55.2% (active); in [12], 77.7%; in assay [13], 89%. The growth in [14] is 84.1%; in [15], 101%; in assay [16], 77.5%; in assay [17], 76.6%; in [18] it was 81.5%; in assay [19], 83.4%.

Consider `CCN(CC)c1ccc(/C=N/NC(=O)Cc2ccc(Nc3ccnc(C(F)(F)F)c3)cc2)c(O)c1`, for which the growth in assay [1] was 56.1%; in assay [2], 10.5%; in assay [3] it was 40.3%; in assay [4] it was 35.4%; in [5], 19.4%; in [6], -20.8% (active). The growth in [7] is 22%; in [8], 9.9% (active); in assay [9], 10.4%; in assay [11], 25.8%; in assay [12] it was 28.8%; in [13], 48.2%. Moreover, the growth is 20.9% in assay [14]; 28% in assay [15]; 25.1% in [16]; 32.4% in assay [17]; 37.7% in assay [18]; 18.3% in [19].
